Records with an inconclusive call do not appear. Active and inactive are the calls of the source. Unless noted, the call rests on the fitted dose curve.

The source of these data is PubChem BioAssay (NCATS).

In assay [1] the target is Estrogen receptor (Homo sapiens) (UniProt P03372). As to the kind of experiment: qHTS assay for small molecule antagonists of estrogen receptor alpha signaling (AID 588513; active means well fitted curve in the direction sought with a large enough effect in the signal ratio, with a control signal flat, not every such curve was filed as active; the % refers to the signal ratio; further: on the % scale 0 is the no-effect control and ±100 the full control effect). An outline of the steps:
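ER-alpha-UAS-bla GripTite HEK 293 cells in 2% charcoal/dextran-treated FBS medium; compounds titrated (1:2, duplicate), then stimulated with 0.5 nM 17-beta-estradiol for 18 h at 37C. CCF4 beta-lactamase fluorescence; Hill-fit IC50 and efficacy.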
A general note: Quantitative high-throughput screening tests each substance at several concentrations.

The target is the same in assay [2]. As to the kind of experiment: qHTS assay for small molecule agonists of estrogen receptor alpha signaling (AID 588514).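 Further: 0% = vehicle only and 100% = reference agonist; nearly all actives have a fitted effect of over 70% in size.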 A digest of the protocol: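 Reporter-gene assay. […] controls beta-lactamase in HEK 293 GripTite cells; after 18 hrs with compound, CCF4 substrate is added for 2 hrs and fluorescence is read.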
A short description of assay [3]: qHTS assay for small molecule antagonists of peroxisome proliferator-activated receptor delta signaling (AID 588535).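 Further: cells co-treated with a PPAR-delta agonist as stimulator during compound exposure.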 The conditions noted are these: HEK293T PPARd-UAS-bla, beta-lactamase FRET ratio, 18 h; 460 nm channel. A digest of the protocol: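 Cell-based beta-lactamase assay in antagonist mode: 4000 HEK293T PPAR-delta-UAS-bla cells per well, 5 hr preincubation then 18 hr compound incubation at 37 C. IC50 obtained by Hill equation fitting.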

Assay [4] concerns the target Peroxisome proliferator-activated receptor gamma (Homo sapiens) (UniProt P37231). Description: qHTS assay for small molecule agonists of peroxisome proliferator-activated receptor gamma signaling (AID 588536; active means well fitted curve in the direction sought with a large enough effect in the signal ratio, with a control signal flat, not every such curve was filed as active; the % refers to the signal ratio;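 further: 0% = DMSO basal wells and 100% = rosiglitazone at 2 µM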). An outline of the steps:
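GeneBLAzer PPAR-gamma-UAS-bla HEK293 cells in 1% charcoal/dextran-treated FBS medium were treated 16 h at 37 C with compounds. Beta-lactamase activity was read by CCF4 ratio (460/530 nm). Response was normalized to 2 uM rosiglitazone (100%) and DMSO, then Hill-fitted for EC50 and efficacy.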

Assay [5] addresses Vitamin D3 receptor (Homo sapiens) (UniProt P11473). Description: qHTS assay for small molecule antagonists of vitamin D receptor signaling (AID 588541).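 Further: receptor activated by calcitriol during compound treatment; series mostly up to about 77 µM; on the % scale 0 is the no-effect control and ±100 the full control effect.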 An outline of the steps:
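Antagonist-mode beta-lactamase reporter assay: HEK293T VDR-UAS-bla cells were exposed to titrated compound alongside 1-alpha,25-dihydroxyvitamin D3 at 3 nM final for 16 h. Values were normalized to the 50 nM agonist control and DMSO basal, with IC50 and efficacy from Hill equation fits.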

Assay [6] is described as follows: qHTS assay for small molecule agonists of retinoid X receptor alpha signaling (AID 588544).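 On activation: 0% = DMSO basal wells and 100% = reference agonist.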 The conditions noted are these: HEK293T RXRa-UAS-bla, beta-lactamase reporter, 18 h; 530 nm emission.
In assay [7] the target is Retinoic acid receptor RXR-alpha (Homo sapiens) (UniProt P19793). The assay is described as above.
Retinoic acid receptor RXR-alpha (Homo sapiens), sequence (P19793 whole entry, looked up): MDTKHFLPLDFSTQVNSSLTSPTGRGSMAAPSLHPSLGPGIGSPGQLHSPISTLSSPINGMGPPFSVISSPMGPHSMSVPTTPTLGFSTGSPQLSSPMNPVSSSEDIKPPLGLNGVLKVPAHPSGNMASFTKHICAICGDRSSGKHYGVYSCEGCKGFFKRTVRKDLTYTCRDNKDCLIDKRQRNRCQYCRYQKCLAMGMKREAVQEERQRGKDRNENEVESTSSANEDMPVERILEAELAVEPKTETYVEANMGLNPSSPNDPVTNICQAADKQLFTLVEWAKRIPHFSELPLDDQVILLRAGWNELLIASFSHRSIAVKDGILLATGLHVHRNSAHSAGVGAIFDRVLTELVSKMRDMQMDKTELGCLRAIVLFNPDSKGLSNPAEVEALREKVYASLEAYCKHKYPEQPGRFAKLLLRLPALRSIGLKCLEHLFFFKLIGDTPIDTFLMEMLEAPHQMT
Assay [8] has as its target Thyroid hormone receptor beta (Homo sapiens) (UniProt P10828). Description: qHTS assay for small molecule agonists of thyroid hormone receptor beta signaling (AID 588545).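 Further: 0% = DMSO only and 100% = 10 nM T3.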 An outline of the steps: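 Beta-lactamase reporter activity under TR response element control is measured in HEK 293 cells after 18 hrs compound exposure. Signal is ratiometric CCF4 fluorescence, 460/530 nm.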

A short description of assay [9]: qHTS assay for small molecule antagonists of retinoid X receptor alpha signaling (AID 588546; active means well fitted inhibition curve with a large enough effect in the signal ratio, with a control signal flat, not every such curve was filed as active; the % refers to the signal ratio;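 further: cells stimulated with 9-cis-retinoic acid as agonist; on the % scale 0 is the no-effect control and ±100 the full control effect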). The conditions noted are these: HEK293T RXRa-UAS-bla, beta-lactamase ratio, antagonist mode; measured here: W530 green channel, cytotoxicity proxy. An outline of the steps: (§1)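 Beta-lactamase reporter inhibition, read as CCF4 fluorescence ratio (ex 405, em 460/530 nm) after 2 h at RT. HEK293T UAS-bla cells, 2500/well, were stimulated with 9-cis-RA at 500 or 100 nM final alongside test compound for 18 h at 37 C.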

Assay [10] deals with Retinoic acid receptor RXR-alpha (Homo sapiens) (UniProt P19793). Described as above. The conditions noted are these: HEK293T RXRa-UAS-bla, beta-lactamase ratio, antagonist mode. A digest of the protocol: as §1
Assay [11] is described as follows: qHTS assay for environmental chemicals that activate the Aryl hydrocarbon Receptor (AhR) signaling pathway (AID 651777; active means well fitted curve in the direction sought with a large enough effect; an effect the other way counts as inactive or inconclusive; further: % of control where 0% means no effect; nearly all actives have a fitted effect of over 15% in size). The conditions noted are these: 1A2-DRE human hepatoma cells, luciferase, 24 h; activation: stronger effect = higher value. A digest of the protocol: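 Human hepatoma 1A2-DRE cells, stably carrying a dioxin response element and CYP1A2 promoter driving luciferase, were exposed to compounds for 24 hr at 37 C and 5% CO2. Luciferase signal was then read after 30 min One-Glo at room temperature.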

The target in assay [12] is Peroxisome proliferator-activated receptor alpha (Homo sapiens) (UniProt Q07869). As to the kind of experiment: qHTS assay for small molecule agonists of the peroxisome proliferator-activated receptor alpha (PPARalpha) signaling pathway (AID 651778; active means well fitted curve in the direction sought with a large enough effect; an effect the other way counts as inactive or inconclusive; further: % of control where 0% means no effect). The conditions noted are these: PathHunter PPARalpha complementation, chemiluminescence, 6 h; max response: stronger effect = higher value. An outline of the steps:
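Chemiluminescence from complemented enzyme reported PPARalpha activation in cells after 6 hr of compound treatment at 37 C. The detection reagent was incubated for 60 min at room temperature, and compounds were scored as agonists.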

A short description of assay [13]: qHTS assay for small molecule agonists of the antioxidant response element (ARE) signaling pathway measured by Nrf2-dependant transcriptional activity - cell viability counter screen (AID 720653; active means well fitted curve in the direction sought with a large enough effect in the repeat runs; an effect the other way counts as inactive or inconclusive; further: potency means the concentration at half of the fitted maximal effect; on max response: on the % scale 0 is the no-effect control and ±100 the full control effect). The conditions noted are these: ARE-bla HepG2 viability, CellTiter-Glo ATP luminescence, 16 h; max response: stronger effect = lower value. An outline of the steps: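 Cytotoxicity counter screen: intracellular ATP quantified by CellTiter-Glo luminescence in the same ARE-bla HepG2 plates, after 16 h compound exposure and a 2 h beta-lactamase substrate step.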

The nature of assay [14]: qHTS assay for cell viability of HEK293 cells (AID 743288; active means well fitted curve in the direction sought with a large enough effect; an effect the other way counts as inactive or inconclusive; further: nearly all actives have a fitted effect of over 50% in size; further: potency means the concentration at half of the fitted maximal effect). The conditions noted are these: ATP luminescence (CellTiter-Glo), 18 h; max response: stronger effect = lower value. An outline of the steps: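 Parental HEK293 cells, 2,000 per well, preincubated at least 5 h at 37 C, then exposed to compounds in DMSO for 18 h at 37 C. Viability by CellTiter-Glo ATP luminescence after 30 min at room temperature.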

Assay [15] can be described thus: qHTS assay for cell viability of the p53RE-bla HCT-116 cell line (AID 743292; active means well fitted curve in the direction sought with a large enough effect; an effect the other way counts as inactive or inconclusive; further: nearly all actives have a fitted effect of over 55% in size; further: potency means the concentration at half of the fitted maximal effect). A digest of the protocol:
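CellSensor p53RE-bla HCT-116 cells, 4,000/well, preincubated 5 h at 37 C, then exposed to compounds in DMSO for 16 h at 37 C. Viability read as CellTiter-Glo luminescence (intracellular ATP) after 30 min at room temperature.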

Assay [16] addresses Nuclear receptor subfamily 1 group I member 2 (Rattus norvegicus) (UniProt Q9R1A7). As to the kind of experiment: qHTS assay for small molecule activators of the rat pregnane X receptor (rPXR) signaling pathway (AID 651751; call rule not given here; further: 0% is about no effect). The conditions noted are these: rPXR reporter cells, luciferase (One-Glo), 24 h.
A short description of assay [17]: qHTS assay for small molecule activators of the human pregnane X receptor (PXR) signaling pathway (AID 720659; call rule not given here; further: 0% is about no effect).
For assay [18], the target named is Peroxisome proliferator-activated receptor gamma (Homo sapiens) (UniProt P37231). As to the kind of experiment: qHTS assay for small molecule antagonists of peroxisome proliferator-activated receptor gamma signaling (AID 588537; active means well fitted inhibition curve with a large enough effect in the signal ratio, with a control signal flat, not every such curve was filed as active; the % refers to the signal ratio;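 further: reporter cells co-stimulated with 50 nM rosiglitazone agonist during compound treatment; % of control where 0% means no effect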). An outline of the steps:
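Inhibitors of agonist-stimulated UAS-bla reporter activity were sought in HEK293 cells; rosiglitazone (50 nM) defined full signal and DMSO baseline. Curves fitted to Hill model gave IC50 and efficacy.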

The target in assay [19] is Vitamin D3 receptor (Homo sapiens) (UniProt P11473). As to the kind of experiment: qHTS assay for small molecule agonists of vitamin D receptor signaling (AID 588543).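 Further: 0% = DMSO basal and 100% = reference agonist control.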 A digest of the protocol: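 VDR-UAS-bla HEK293T cells, 2000/well, 2% charcoal-stripped FBS; compound titration 16 h at 37 C; CCF4 beta-lactamase ratio read. Normalized to 50 nM 1-alpha,25-dihydroxyvitamin D3 (100%) and DMSO; Hill fit gives EC50, efficacy.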
Vitamin D3 receptor (Homo sapiens), sequence (P11473 whole entry, looked up): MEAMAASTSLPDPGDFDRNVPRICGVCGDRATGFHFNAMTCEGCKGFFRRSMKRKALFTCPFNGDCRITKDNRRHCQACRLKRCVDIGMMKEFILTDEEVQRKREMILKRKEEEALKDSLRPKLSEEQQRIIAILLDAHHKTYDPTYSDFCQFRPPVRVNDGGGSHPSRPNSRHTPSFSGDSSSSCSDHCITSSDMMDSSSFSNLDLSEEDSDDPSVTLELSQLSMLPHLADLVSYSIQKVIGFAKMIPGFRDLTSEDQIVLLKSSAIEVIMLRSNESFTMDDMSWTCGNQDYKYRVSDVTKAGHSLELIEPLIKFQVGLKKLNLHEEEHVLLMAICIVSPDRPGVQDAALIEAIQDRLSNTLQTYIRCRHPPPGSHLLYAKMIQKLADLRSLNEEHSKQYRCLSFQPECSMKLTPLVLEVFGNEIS

Assay [20] in a line: qHTS assay for small molecule activators of the nuclear factor-kappa B (NF-kB) signaling pathway (AID 651749; active means well fitted activation curve with a large enough effect in the signal ratio; the % refers to the signal ratio; further: series mostly up to about 77 µM; % of control where 0% means no effect). The conditions noted are these: NF-kB-bla ME-180 cells, beta-lactamase FRET ratio, 16 h; activation: stronger effect = higher value. A digest of the protocol: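 Stably transfected ME-180 line; NF-kB response element upstream of beta-lactamase. Treatment: compound or DMSO, 16 hr. Detection: fluorescent FRET substrate.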

Estrogen receptor (Homo sapiens), sequence (P03372 whole entry, looked up): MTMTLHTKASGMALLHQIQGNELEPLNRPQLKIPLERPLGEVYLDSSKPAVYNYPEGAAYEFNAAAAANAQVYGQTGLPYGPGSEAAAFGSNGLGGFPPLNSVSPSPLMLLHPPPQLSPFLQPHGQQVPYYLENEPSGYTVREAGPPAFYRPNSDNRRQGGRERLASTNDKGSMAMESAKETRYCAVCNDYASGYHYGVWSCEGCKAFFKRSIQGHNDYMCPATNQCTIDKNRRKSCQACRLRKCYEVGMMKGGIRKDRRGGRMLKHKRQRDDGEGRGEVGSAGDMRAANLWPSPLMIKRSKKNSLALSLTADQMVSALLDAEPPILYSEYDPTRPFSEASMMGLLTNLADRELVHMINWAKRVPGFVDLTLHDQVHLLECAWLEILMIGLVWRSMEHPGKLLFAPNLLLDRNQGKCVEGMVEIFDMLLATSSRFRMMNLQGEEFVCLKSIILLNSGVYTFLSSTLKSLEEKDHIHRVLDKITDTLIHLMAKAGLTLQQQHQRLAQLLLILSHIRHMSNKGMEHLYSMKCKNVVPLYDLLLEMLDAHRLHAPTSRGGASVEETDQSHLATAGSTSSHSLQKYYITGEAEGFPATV
Peroxisome proliferator-activated receptor gamma (Homo sapiens), sequence (P37231 whole entry, looked up): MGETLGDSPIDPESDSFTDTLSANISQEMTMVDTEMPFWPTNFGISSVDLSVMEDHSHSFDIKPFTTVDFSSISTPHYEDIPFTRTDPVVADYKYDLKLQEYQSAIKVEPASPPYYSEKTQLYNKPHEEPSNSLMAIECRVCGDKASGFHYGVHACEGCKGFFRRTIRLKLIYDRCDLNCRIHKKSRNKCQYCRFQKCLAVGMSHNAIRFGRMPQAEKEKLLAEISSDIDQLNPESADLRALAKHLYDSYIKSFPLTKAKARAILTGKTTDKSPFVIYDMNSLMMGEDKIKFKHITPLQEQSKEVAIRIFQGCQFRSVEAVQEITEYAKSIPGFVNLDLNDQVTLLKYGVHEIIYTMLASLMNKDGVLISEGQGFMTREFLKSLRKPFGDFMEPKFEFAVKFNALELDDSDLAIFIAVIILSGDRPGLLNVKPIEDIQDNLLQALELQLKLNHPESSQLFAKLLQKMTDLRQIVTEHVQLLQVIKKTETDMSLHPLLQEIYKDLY
Thyroid hormone receptor beta (Homo sapiens), sequence (P10828 whole entry, looked up): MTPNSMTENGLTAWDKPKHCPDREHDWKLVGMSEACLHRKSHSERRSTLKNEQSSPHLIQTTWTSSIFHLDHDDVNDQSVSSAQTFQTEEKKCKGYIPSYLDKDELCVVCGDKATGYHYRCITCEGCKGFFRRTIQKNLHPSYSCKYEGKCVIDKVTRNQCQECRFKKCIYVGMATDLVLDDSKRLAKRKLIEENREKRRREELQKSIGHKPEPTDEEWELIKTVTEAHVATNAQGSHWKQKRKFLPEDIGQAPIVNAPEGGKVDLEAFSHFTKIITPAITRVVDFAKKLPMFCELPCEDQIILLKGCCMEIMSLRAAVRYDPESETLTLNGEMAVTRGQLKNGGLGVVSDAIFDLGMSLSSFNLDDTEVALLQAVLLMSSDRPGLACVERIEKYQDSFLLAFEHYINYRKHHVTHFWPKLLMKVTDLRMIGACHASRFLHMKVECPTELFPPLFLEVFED
Nuclear receptor subfamily 1 group I member 2 (Rattus norvegicus), sequence (Q9R1A7 whole entry, looked up): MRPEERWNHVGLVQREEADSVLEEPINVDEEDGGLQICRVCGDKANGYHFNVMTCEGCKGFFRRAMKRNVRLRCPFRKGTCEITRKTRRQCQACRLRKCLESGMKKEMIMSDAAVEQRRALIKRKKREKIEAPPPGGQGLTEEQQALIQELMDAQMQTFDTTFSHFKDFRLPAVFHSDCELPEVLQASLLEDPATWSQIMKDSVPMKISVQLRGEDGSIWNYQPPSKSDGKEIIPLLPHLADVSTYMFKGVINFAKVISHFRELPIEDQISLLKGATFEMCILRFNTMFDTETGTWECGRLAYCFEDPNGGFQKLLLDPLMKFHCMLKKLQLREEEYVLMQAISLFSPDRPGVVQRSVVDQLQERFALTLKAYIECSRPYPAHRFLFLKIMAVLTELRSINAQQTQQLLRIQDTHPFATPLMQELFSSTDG
Peroxisome proliferator-activated receptor alpha (Homo sapiens), sequence (Q07869 whole entry, looked up): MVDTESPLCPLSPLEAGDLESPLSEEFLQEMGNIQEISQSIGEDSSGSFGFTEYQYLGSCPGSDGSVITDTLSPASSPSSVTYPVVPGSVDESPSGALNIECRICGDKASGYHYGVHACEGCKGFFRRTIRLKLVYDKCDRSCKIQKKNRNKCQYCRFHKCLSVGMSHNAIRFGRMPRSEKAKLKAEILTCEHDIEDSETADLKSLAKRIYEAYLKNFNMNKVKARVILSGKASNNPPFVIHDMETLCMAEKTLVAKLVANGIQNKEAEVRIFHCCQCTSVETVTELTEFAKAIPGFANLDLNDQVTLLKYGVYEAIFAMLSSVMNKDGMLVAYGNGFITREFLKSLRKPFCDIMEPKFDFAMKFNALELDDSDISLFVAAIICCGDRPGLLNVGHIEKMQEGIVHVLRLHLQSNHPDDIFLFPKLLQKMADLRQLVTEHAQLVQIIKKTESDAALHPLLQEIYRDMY

For the compound `C=C[Si](OCCOC)(OCCOC)OCCOC`, the Potency result in assay [1], in assay [2], in assay [5], in [7], in assay [8] and in assay [15] was “inactive” throughout. Besides, the max response in assay [3] is 25.9%; in assay [6], -7.07%; in [9] it was -8.04%; in assay [10], 2.22% (inactive); in assay [12], -0.929% (inactive); in assay [13], 15.4% (inactive). The max response in assay [14] is -9.27% (inactive); in [16], 1.26% (inactive). Further, the result in [4] and in assay [17] was inactive. Moreover, the activation in assay [11] was 0.581% (inactive).
Regarding `CCCCCCCCCCCCCCCCCC(N)=O`, the Potency entry in assay [1], in assay [2], in assay [18], in [8] and in [15] was “inactive” in each case. Moreover, the max response in assay [3] was 51.4%; in [12], -0.969% (inactive); in [13], 5.14% (inactive); in assay [14], -6.14% (inactive); in [16], 4.74% (inactive). The outcome in [19] and in [17] was inactive. Besides, the activation in assay [20] was -1.76% (inactive); in assay [11] it was -1.31% (inactive).
Regarding `C[Si](Cl)(Cl)c1ccccc1`, the Potency entry in [1], in assay [2], in assay [5], in assay [7], in assay [8] and in assay [15] was “inactive” in each case. Moreover, the max response in assay [3] is 44.2%; in assay [6], -17.5%; in [9] it was -2.11%; in [10], -4.88% (inactive); in [13], -14.9% (inactive); in assay [14], -2.42% (inactive). Further, in assay [16], the max response is -3.28% (inactive). Also, the outcome in assay [4], in assay [19] and in assay [17] was inactive. In addition, the values for the activation in assay [20] and in [11] were 0.494% (inactive) and 0.0847% (inactive), respectively.
For the compound `NCCCCCCCCCCCC(=O)O`, the Potency entry in assay [1], in assay [2], in assay [18], in assay [5], in assay [7] and in assay [8] was “inactive” in each case. The Potency entry in [15] is “inactive”. Also, the max response in assay [3] is 20.5%; in assay [6], -5.4%; in [9] it was -12%; in [10], 2.61% (inactive); in [12], -1.44% (inactive); in assay [13], 4.58% (inactive). The results for the max response in [14] and in [16] were 6.09% (inactive) and -0.534% (inactive), respectively. Also, the call in [4], in assay [19] and in assay [17] was inactive. In addition, the activation was -0.832% (inactive) in assay [20] and -1.28% (inactive) in assay [11].
Take `Nc1c(N=Nc2ccc(S(=O)(=O)CCOS(=O)(=O)O)cc2)c(S(=O)(=O)O)cc2cc(S(=O)(=O)O)c(N=Nc3ccc(S(=O)(=O)CCOS(=O)(=O)O)cc3)c(O)c12`: the Potency result in assay [1], in assay [2], in assay [5], in [7] and in [8] was “inactive” throughout. Besides, the max response in assay [3] was -15.1%; in [6], -7.65%; in assay [9], -13.3%; in assay [10] it was -5.5% (inactive); in assay [12], -8.75% (inactive); in [16] it was -11.2% (inactive). In addition, the call in assay [19] and in [17] was inactive. For the same compound, the activation is 1.61% (inactive) in assay [20] and -7.65% (inactive) in assay [11]. Besides, the results for the Potency in assay [13], in assay [14] and in [15] were 35.5 µM (active), 35.5 µM (active) and 25.1 µM (active), respectively.
For `CC(C)Cc1c(C(=O)O)c(C(F)F)nc(C(F)(F)F)c1C1=NCCS1`, the Potency entry in assay [1], in assay [2], in [18], in assay [5], in assay [7] and in [8] was “inactive” each time. In addition, the Potency entry in assay [15] is “inactive”. In addition, the max response in [3] was 45.9%; in assay [6] it was -17.4%; in assay [9] it was -0.767%; in [10] it was 6.24% (inactive); in assay [13], 3.82% (inactive); in assay [14], -5.4% (inactive). Besides, the max response in assay [16] is -2.45% (inactive). In addition, the compound was called inactive in assay [4] and in assay [19]. Also, the activation in [20] is 1.24% (inactive); in [11], -4.01% (inactive).
